Calls of active or inactive are those of the source. How the source made its calls: active means hit-call score of the fitted dose curve at least 0.9, where 1 is the maximum; inactive means score below 0.9.
What was measured:
[1] = ATG_E_Box_CIS: Attagene CIS-FACTORIAL HepG2 Assay for human Enhancer Box (E-box) (AID 2282936); conditions: HepG2 E-box cis-reporter transcription, actives raise or lower the signal
Outline: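 Transiently transfected HepG2, endogenous TF-driven reporters, 24 h dosing. Readout: RT-PCR plus capillary electrophoresis of fluorescent reporter fragments. Gain or loss of signal fitted bidirectionally against DMSO baseline.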

[2] = ATG_M_61_CIS: Attagene CIS-FACTORIAL HepG2 Assay for M61 Transcription Factor (Internal Marker) (AID 2282937); conditions: HepG2 Attagene CIS-FACTORIAL M61 internal marker reporter; actives raise or lower the signal
Outline: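 This endpoint serves as an internal background control within a multiplexed HepG2 cis-reporter panel. Cells are exposed for 24 h; reporter mRNA is amplified, fluorescently labelled and sized by capillary electrophoresis, with DMSO as negative control.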

[3] = ATG_M_19_CIS: Attagene CIS-FACTORIAL HepG2 Assay for M19 Transcription Factor (Internal Marker) (AID 2282939); conditions: HepG2 Attagene CIS-FACTORIAL M19 internal marker reporter; actives raise or lower the signal
Outline: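 In this multiplexed cell assay, transiently transfected HepG2 reporter units report endogenous transcription-factor activity; after 24 hours of treatment, labelled reporter cDNA fragments are quantified by capillary electrophoresis and fitted bidirectionally against DMSO.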

[4] = ATG_ERE_CIS: Attagene CIS-FACTORIAL HepG2 Assay for Estrogen Response Element (ERE) (AID 2282940); conditions: HepG2 ERE cis-reporter, Attagene RNA transcript; actives raise or lower the signal
Outline: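 Measuring endogenous transcription factor output, the assay doses transfected HepG2 cells for 24 hours and quantifies reporter transcripts by fluorescent RT-PCR and capillary electrophoresis, with DMSO as baseline.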

[5] = ATG_Ets_CIS: Attagene CIS-FACTORIAL HepG2 Assay for human Erythroblast Transformation Specific (ETS) (AID 2282941); conditions: HepG2 ETS cis-reporter transcription; AC50: actives raise or lower the signal unless noted; outcome: actives raise or lower the signal unless noted
Outline: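 Cis-regulated reporter mRNA induction in HepG2 (transient transfection), 24 h exposure, RT-PCR plus capillary electrophoresis detection; DMSO serves as negative control and baseline.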

[6] = molecular target: Hepatocyte nuclear factor 3-beta (Homo sapiens) (UniProt Q9Y261); assay: ATG_FoxA2_CIS: Attagene CIS-FACTORIAL HepG2 Assay for human Forkhead box A2 (FOXA2) (AID 2282942); conditions: HepG2 cis-reporter transcription factor activity, 24 h; actives raise or lower the signal
Sequence of Hepatocyte nuclear factor 3-beta (Homo sapiens) (Q9Y261 whole entry, looked up): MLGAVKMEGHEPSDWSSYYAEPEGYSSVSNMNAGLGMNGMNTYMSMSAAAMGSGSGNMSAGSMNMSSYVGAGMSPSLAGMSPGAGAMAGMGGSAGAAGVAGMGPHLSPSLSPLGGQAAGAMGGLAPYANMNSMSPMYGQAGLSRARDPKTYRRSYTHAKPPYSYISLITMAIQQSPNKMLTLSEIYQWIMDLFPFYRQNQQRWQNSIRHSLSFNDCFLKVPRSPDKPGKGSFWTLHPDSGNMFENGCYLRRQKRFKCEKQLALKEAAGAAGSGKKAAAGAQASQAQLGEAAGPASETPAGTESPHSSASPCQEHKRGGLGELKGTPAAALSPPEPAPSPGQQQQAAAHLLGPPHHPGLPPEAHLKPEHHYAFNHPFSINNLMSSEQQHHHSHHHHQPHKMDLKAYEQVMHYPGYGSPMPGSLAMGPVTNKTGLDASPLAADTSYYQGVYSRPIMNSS
Outline: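 Cells: HepG2, transient multiplex reporter transfection. Exposure 24 h. Detection: reporter-specific RT-PCR, fluorescent labelling, restriction digest, capillary electrophoresis. Analysis: bidirectional curve fit, DMSO as negative control.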

[7] = ATG_FoxO_CIS: Attagene CIS-FACTORIAL HepG2 Assay for human Forkhead box O (FoxO) (AID 2282943); conditions: HepG2 Attagene cis-reporter, FoxO element, mRNA; actives raise or lower the signal
Outline: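 Read-out: fluorescence of 6-FAM-labelled reporter cDNA fragments resolved by capillary electrophoresis. Transiently transfected HepG2 cells were dosed for 24 h; activity fitted in both directions relative to DMSO controls.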

[8] = ATG_GATA_CIS: Attagene CIS-FACTORIAL HepG2 Assay for human GATA Binding Protein (AID 2282944); conditions: HepG2 GATA cis-element reporter, Attagene multiplex mRNA; actives raise or lower the signal
Outline: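 Measures endogenous transcription factor-driven reporter mRNA in HepG2 cells transiently carrying cis-regulated constructs. 24 h dosing; RNA via oligo(dT) reverse transcription, PCR, HpaI digestion, capillary electrophoresis; fitted relative to DMSO.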

[9] = ATG_GLI_CIS: Attagene CIS-FACTORIAL HepG2 Assay for human Zinc Finger Protein GLI1 (AID 2282945); conditions: HepG2, Attagene cis-factorial reporter mRNA, GLI element; actives raise or lower the signal
Outline: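 Transiently transfected HepG2 cells report endogenous transcription factor activity via cis-element-driven reporter units. After 24 h compound exposure, reporter mRNA was measured by RT-PCR with capillary electrophoresis; bidirectional fitting against DMSO baseline.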

[10] = molecular target: Bile acid receptor (Homo sapiens) (UniProt Q96RI1); assay: ATG_IR1_CIS: Attagene CIS-FACTORIAL HepG2 Assay for human Nuclear Receptor Subfamily 1 Group H Member 4 (NR1H4), IR1 submotif (AID 2282946); conditions: IR1 reporter transcription, actives raise or lower the signal
Sequence of Bile acid receptor (Homo sapiens) (Q96RI1 whole entry, looked up): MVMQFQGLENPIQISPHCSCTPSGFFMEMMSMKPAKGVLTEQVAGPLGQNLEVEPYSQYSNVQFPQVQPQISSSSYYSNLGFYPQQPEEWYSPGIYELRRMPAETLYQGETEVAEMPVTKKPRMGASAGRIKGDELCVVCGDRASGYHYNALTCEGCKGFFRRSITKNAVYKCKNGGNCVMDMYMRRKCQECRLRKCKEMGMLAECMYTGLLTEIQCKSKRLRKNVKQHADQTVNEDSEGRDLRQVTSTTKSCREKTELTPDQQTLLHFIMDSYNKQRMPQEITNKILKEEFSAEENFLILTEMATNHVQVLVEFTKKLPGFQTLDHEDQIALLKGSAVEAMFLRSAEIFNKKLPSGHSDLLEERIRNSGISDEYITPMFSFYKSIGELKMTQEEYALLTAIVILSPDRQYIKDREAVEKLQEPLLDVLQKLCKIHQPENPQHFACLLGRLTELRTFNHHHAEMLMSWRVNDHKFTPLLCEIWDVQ
Outline: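 Fluorescence of capillary-separated, HpaI-digested RT-PCR reporter products gave IR1-element mRNA induction in HepG2 cells 24 h after dosing. Endogenous transcription factors drove the cis-regulated reporters; activity was fitted bidirectionally against DMSO.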

[11] = ATG_GRE_CIS: Attagene CIS-FACTORIAL HepG2 Assay for human Glucocorticoid Response Elements (GRE) (AID 2282947); conditions: HepG2 GRE cis-reporter, Attagene multiplex mRNA; AC50: actives raise or lower the signal unless noted; outcome: actives raise or lower the signal unless noted
Outline: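 Read-out: fluorescent reporter-transcript fragments separated by capillary electrophoresis after RT-PCR. Transiently transfected HepG2 cells carrying cis-element-driven reporter units were dosed for 24 h; gain or loss of signal fitted against DMSO control.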

[12] = ATG_ISRE_CIS: Attagene CIS-FACTORIAL HepG2 Assay for human Interferon Regulatory Factor 1 (IRF1) binding to an Interferon-Stimulated Response Element (ISRE) (AID 2282948); conditions: HepG2 ISRE cis-reporter (Attagene), mRNA transcription readout; actives raise or lower the signal
Outline: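 Multiplexed mRNA reporter readout in human liver HepG2 cells: cis-element-driven reporters transfected, compound added for 24 h, transcripts amplified, fluorescently labelled and sized by capillary electrophoresis; curve fitting bidirectional against DMSO.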

[13] = ATG_M_32_CIS: Attagene CIS-FACTORIAL HepG2 Assay for M32 Transcription Factor (Internal Marker) (AID 2282949); conditions: HepG2 Attagene cis-factorial M32 reporter, mRNA; actives raise or lower the signal;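 further: background control marker of the multiplexed CIS panel rather than a real target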
Outline: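 Transient MRTU transfection of HepG2; 24 h compound treatment; TriZol RNA, oligo(dT) RT, reporter PCR, 6-FAM primer extension, HpaI cut, CE. Gain/loss of signal vs DMSO.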

[14] = ATG_M_06_CIS: Attagene CIS-FACTORIAL HepG2 Assay for M06 Transcription Factor (Internal Marker) (AID 2282950); conditions: HepG2 Attagene CIS-FACTORIAL M06 internal marker reporter; actives raise or lower the signal
Outline: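 One of many multiplexed endpoints: HepG2 reporter mRNA after 24 h dosing, detected by RT-PCR and capillary electrophoresis fluorescence; gain or loss of signal analysed against DMSO.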

[15] = molecular target: Hypoxia-inducible factor 1-alpha (Homo sapiens) (UniProt Q16665); assay: ATG_HIF1a_CIS: Attagene CIS-FACTORIAL HepG2 Assay for human Hypoxia Inducible Factor 1 (HIF1A) (AID 2282951); conditions: HepG2 Attagene cis-factorial HIF1a reporter transcription; actives raise or lower the signal
Sequence of Hypoxia-inducible factor 1-alpha (Homo sapiens) (Q16665 whole entry, looked up): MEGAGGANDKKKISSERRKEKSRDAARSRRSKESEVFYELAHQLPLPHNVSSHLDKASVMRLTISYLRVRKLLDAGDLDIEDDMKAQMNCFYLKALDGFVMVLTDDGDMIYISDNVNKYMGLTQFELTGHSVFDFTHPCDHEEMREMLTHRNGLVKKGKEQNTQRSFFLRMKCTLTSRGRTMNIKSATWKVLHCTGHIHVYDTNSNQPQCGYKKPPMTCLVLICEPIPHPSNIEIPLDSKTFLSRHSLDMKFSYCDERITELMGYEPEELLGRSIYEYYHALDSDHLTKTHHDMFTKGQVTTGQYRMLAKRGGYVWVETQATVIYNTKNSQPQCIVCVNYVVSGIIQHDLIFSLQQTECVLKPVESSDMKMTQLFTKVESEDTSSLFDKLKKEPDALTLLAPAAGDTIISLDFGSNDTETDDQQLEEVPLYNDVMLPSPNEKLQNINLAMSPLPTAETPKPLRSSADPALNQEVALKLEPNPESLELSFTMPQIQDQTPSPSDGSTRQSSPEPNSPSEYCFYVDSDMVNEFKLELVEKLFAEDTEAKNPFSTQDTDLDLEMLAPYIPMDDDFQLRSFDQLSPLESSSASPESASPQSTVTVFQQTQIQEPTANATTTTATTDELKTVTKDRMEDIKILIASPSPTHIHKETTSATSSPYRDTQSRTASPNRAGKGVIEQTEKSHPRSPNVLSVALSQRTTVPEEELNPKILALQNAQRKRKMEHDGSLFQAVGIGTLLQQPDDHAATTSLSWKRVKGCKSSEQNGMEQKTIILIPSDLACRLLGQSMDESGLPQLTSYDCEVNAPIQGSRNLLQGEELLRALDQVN
Outline: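 HepG2, transient cis-reporter library, 24 h dosing. RNA → RT (oligo dT) → PCR → 6-FAM primer extension → HpaI → CE. Bidirectional curve fit vs DMSO.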

[16] = molecular target: Hepatocyte nuclear factor 6 (Homo sapiens) (UniProt Q9UBC0); assay: ATG_HNF6_CIS: Attagene CIS-FACTORIAL HepG2 Assay for human Hepatocyte Nuclear Factor 6 (HNF6) (AID 2282952); conditions: HepG2 Attagene cis-factorial HNF6 reporter transcription; actives raise or lower the signal
Sequence of Hepatocyte nuclear factor 6 (Homo sapiens) (Q9UBC0 whole entry, looked up): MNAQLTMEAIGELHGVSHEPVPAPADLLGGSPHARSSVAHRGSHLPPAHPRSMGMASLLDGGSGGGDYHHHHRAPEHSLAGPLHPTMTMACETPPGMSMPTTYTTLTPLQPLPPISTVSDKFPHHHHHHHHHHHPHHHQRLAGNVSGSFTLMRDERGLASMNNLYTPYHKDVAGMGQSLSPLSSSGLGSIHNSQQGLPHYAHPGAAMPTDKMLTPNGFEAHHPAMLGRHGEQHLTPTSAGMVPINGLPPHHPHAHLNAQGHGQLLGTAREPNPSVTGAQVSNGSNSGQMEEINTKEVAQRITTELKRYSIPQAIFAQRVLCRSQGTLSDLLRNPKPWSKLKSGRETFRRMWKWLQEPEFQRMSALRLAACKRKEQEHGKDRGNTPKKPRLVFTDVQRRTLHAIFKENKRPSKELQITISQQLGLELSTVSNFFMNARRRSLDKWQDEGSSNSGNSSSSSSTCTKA
Outline: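 Endogenous factor activity read in transiently transfected HepG2 via promoter-regulated reporter transcripts. RNA harvested 24 h post-dosing, reverse-transcribed, PCR-amplified, FAM-labelled, HpaI-digested and resolved by capillary electrophoresis; fitted in both directions against DMSO.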

[17] = molecular target: Heat shock factor protein 1 (Homo sapiens) (UniProt Q00613); assay: ATG_HSE_CIS: Attagene CIS-FACTORIAL HepG2 Assay for human Heat Shock Transcription Factor 1 (HSE) (AID 2282953); conditions: HepG2 HSE cis-reporter, Attagene RNA transcription; actives raise or lower the signal
Sequence of Heat shock factor protein 1 (Homo sapiens) (Q00613 whole entry, looked up): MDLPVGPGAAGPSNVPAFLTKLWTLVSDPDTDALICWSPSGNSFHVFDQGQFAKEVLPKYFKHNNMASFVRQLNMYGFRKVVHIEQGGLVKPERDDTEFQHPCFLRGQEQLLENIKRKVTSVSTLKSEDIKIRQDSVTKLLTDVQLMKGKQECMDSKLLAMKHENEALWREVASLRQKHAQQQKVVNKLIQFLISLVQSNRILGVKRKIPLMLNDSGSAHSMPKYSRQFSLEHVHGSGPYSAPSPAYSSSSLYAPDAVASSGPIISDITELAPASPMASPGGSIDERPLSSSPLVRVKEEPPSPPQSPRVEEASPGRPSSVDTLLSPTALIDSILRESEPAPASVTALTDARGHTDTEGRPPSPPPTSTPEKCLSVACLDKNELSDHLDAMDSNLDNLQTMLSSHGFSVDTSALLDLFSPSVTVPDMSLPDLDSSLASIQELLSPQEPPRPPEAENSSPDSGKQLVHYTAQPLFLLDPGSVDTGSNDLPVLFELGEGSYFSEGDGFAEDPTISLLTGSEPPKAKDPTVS
Outline: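 Using HepG2 with transfected cis-driven reporter constructs, compound effects on endogenous factor activity are scored as reporter mRNA change at 24 h. Detection: RT-PCR, HpaI digestion, capillary electrophoresis; bidirectional fitting to DMSO.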

[18] = ATG_MRE_CIS: Attagene CIS-FACTORIAL HepG2 Assay for human Metal Responsive Element (MRE) (AID 2282954); conditions: HepG2 MRE cis-reporter transcription, Attagene multiplex; actives raise or lower the signal
Outline: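 RT-PCR/capillary electrophoresis readout of reporter mRNA, 24 h post-dosing, in HepG2 cells transfected with multiplexed cis-regulated reporter constructs. Gain or loss of signal fitted bidirectionally against DMSO baseline.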

[19] = ATG_PBREM_CIS: Attagene CIS-FACTORIAL HepG2 Assay for human Phenobarbital-responsive Enhancer Module (PBREM) (AID 2282955); conditions: HepG2 PBREM cis-reporter, Attagene multiplexed transcription; actives raise or lower the signal
Outline: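 HepG2, transient MRTU transfection, 24 h dosing; RNA → oligo(dT) RT → PCR → 6-FAM extension → HpaI → CE. Bidirectional fit vs DMSO.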

Measured: outcome

CCOCCOCC
inactive: all assays above

CCC(=O)O
not listed: [10] | [18] | [19]
inactive: all other assays above

O=C(NCc1ncc(C(F)(F)F)cc1Cl)c1c(Cl)cccc1Cl
inactive: all assays above

O=C(F)C(F)(F)C(F)(F)C(F)(F)C(F)F
not listed: [9]
inactive: all other assays above
